The results in this text go back to the OligoGym collection.
Note: reference of the scale not given here.

This test addresses AGPAT6. The test is described as follows: pooled miR-30 sensor sort-seq; sequence = guide strand. Particulars: shRNA.
Sequence TTCATCTGCCTCTCTAGTCATG had a sensor-assay potency score (higher = more potent) of -1.09.

For the sequence TTGAACATCATCACCGATGTAT, the sensor-assay potency score (higher = more potent) is 0.749.

Regarding TTTTTGAACATCATCACCGATG, the sensor-assay potency score (higher = more potent) is -0.209.

Take TACTACTACCACTTCGACGAAT: the sensor-assay potency score (higher = more potent) was -0.506.

In the case of TTGATCTCTTCTTCTAGTGAAG, the sensor-assay potency score (higher = more potent) was -1.1.

As for TAAGTGAACATGTTTACTCATG, the sensor-assay potency score (higher = more potent) was -1.14.

TCTTCTTCTAGTGAAGTGGGAT: the sensor-assay potency score (higher = more potent) is -0.236.

On to AAGATGATCACATCGATCGGTG, for which the sensor-assay potency score (higher = more potent) is -0.372.

In turn, TATTGATGCAGGTTCCTTCTGG came in with a sensor-assay potency score (higher = more potent) of -0.00526.

TCTCTTTGATCTCTTCTTCTAG: the sensor-assay potency score (higher = more potent) was -0.219.

In turn, ATACTTGATAGCAACAGGGTAA registered a sensor-assay potency score (higher = more potent) of -0.725.

Regarding TTCTAGTGAAGTGGGATCCTTT, the sensor-assay potency score (higher = more potent) is -0.0261.
